Assay results from the supplement of paper PMC4954754.
± gives the uncertainty stated by the source.

system: HEK293T-Rex XBP1-RLuc; assay: XBP1-RLuc splicing reporter activation, triplicate, relative to 500 nM thapsigargin (% of thapsigargin); higher = stronger IRE1/XBP1s reporter activation; details: 6.8 µM; 18 h; screen: confirmation
Method: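 HEK293T-Rex cells stably expressing the ERSE-firefly luciferase (BiP promoter, ATF6-preferring) or XBP1-splicing Renilla luciferase (IRE1/XBP1s) reporter, 1536-well plates, compound at 6.8 µM for 18 hr at 37 °C; luminescence read […] and expressed as % activation = 100*(compound - median DMSO)/(median 500 nM thapsigargin - median DMSO). Primary screen was single-pass; confirmation screen in triplicate (mean ± SD).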

Row | Compound | XBP1-RLuc splicing reporter activation
1 | O=c1[nH]c(COc2ccccc2)nc2sc3c(c12)CCCC3 | 4.82 ± 0.69
2 | CCCCCC(=O)Nc1ccc(C(=O)Nc2ccccc2O)cc1 | 9.29 ± 0.42
3 | COc1cccc(-c2nc3ccc(N)cc3[nH]2)c1 | 9.9 ± 1.3
4 | O=C(N/N=C/c1ccc2c(c1)OCO2)c1cccc(F)c1 | 1.67 ± 0.99
5 | O=[N+]([O-])c1ccccc1N/N=C/c1ccc(O)c(O)c1 | 10.3 ± 1.3
6 | C=CCNC(=O)c1cc(-c2cccs2)on1 | 7.78 ± 0.96
7 | Cc1cnc(NC(=O)c2sc3nc4c(C)cccc4cc3c2N)s1 | 32.6 ± 0.95
8 | CC(=O)Oc1cc(N2CCOCC2)c(OC(C)=O)c2c1C(=O)c1ccccc1C2=O | 8.79 ± 2
9 | O=C(N/N=C\C(Br)=C\c1ccccc1)c1n[nH]c2c1CCCC2 | 7.86 ± 1.6
10 | CCOc1ccc(NC(=O)c2cccc(F)c2)c([N+](=O)[O-])c1 | 1.77 ± 2.1
11 | Cc1cc(C)c(OCC(=O)N/N=C/c2ccc(O)c(O)c2)c(Br)c1 | 17.1 ± 1.1
12 | CN(C)c1ccc(C(=NO)c2ccc(N(C)C)cc2)cc1 | 6.61 ± 1.1
13 | Cc1cc(C)c2nc3sc(C(=O)N4CCCCC4)c(N)c3cc2c1 | 1.34 ± 0.73
14 | O=C(N/N=C/c1ccc(O)c(O)c1)c1cccc(Cl)c1 | 6.18 ± 0.63
15 | Cc1ccc(C(=O)Nc2ccccc2N)cc1 | 14.1 ± 1.3
16 | O=C(N/N=C/c1ccc(O)c(O)c1)c1ccc(Br)cc1 | 20.9 ± 0.79
17 | Cc1ccc(O)c(NC(=O)c2cc(-c3ccc(F)cc3)on2)c1 | 15.9 ± 0.37
18 | COc1cc2ccccc2cc1C(=O)N/N=C/c1cccs1 | 3.81 ± 0.66
19 | Nc1cn(-c2ccccc2)nc1-c1cccs1 | 50.6 ± 2.8

Row | Compound | XBP1-RLuc splicing reporter activation
20 | O=C(CCCCCCC(=O)Nc1ccccc1)NO | -3.63 ± 0.95
21 | Cc1cc(C)nc(/N=C(\N)Nc2ccc(OCc3ccccc3)cc2)n1 | 78.3 ± 5.3
22 | Cc1ccc(O)c(N/C=C/C(=O)c2ccc(F)cc2)c1 | 10.3 ± 7.9
23 | Cc1ccc(O)c(-c2cc(-c3cccs3)[nH]n2)c1 | 7.79 ± 0.86
24 | CN(C)c1ccc(C2C(C#N)=C(N)Oc3c2sc2ccccc32)cc1[N+](=O)[O-] (configuration not stated) | 9.04 ± 0.83
25 | N#C/C(=C/c1ccc(O)c(O)c1)c1nc2ccccc2[nH]1 | 10.3 ± 0.38
26 | O=C(N/N=C/c1cccc(Cl)c1Cl)c1ccccc1O | 6.36 ± 0.63
27 | COc1cccc(C(=O)/C=C/Nc2cc(C)ccc2O)c1 | 10.2 ± 0.47
28 | COc1ccc(-c2cc(C(=O)Nc3cc(C)ccc3O)on2)cc1OC | 10.9 ± 1.2
29 | O=C(Nc1ccc(O)cc1)c1c(O)c2c([nH]c1=O)CCCC2 | 19 ± 0.94
30 | C/C(=N\NC(=O)c1n[nH]c2c1CCCC2)c1ccc2ccccc2c1 | 1.43 ± 0.96
31 | CCCCNc1ncnc2c1cnn2-c1ccc(Cl)cc1 | 1.56 ± 1.6
32 | COc1cccc(-c2cc(C(=O)Nc3cc(C)ccc3O)on2)c1 | 12.2 ± 1.9
33 | CC(C)NC(=O)c1cc(-c2ccc(O)cc2)on1 | 18.5 ± 1.6
34 | COc1cccc(C2=NOC(C(=O)Nc3cc(C)ccc3O)C2)c1 (configuration not stated) | 14.1 ± 0.22
35 | O=C(N/N=C\C(Cl)=C\c1ccccc1)c1n[nH]c2c1CCCC2 | 6.87 ± 1.5
36 | Oc1ccccc1/C=N\Nc1nc2ccccc2o1 | 19.1 ± 1.9
37 | COC(=O)c1ccc(C(=O)Nc2ccccc2N)cc1 | 9.29 ± 0.17
